We go through 24 molecules from the supplement of paper PMC13380429.

The test system of assay [1] is Vero E6 infected with SARS-CoV-2. Put plainly: morphology score (similarity to uninfected cells); higher = more like uninfected cells. The following applies: 24 h.
For assay [2] the test system is unchanged. Put plainly: SARS-CoV-2 infection rate relative to infected DMSO; higher = more infection, active = 60 or less. The following applies: 24 h.

In the case of `Cn1cnc2c(NCc3ccccc3)nc(NCCO)nc21` [olomoucine] (10 µM), the morphology score in assay [1] came out at 0.0162. The SARS-CoV-2 infection rate in assay [2] is 98.5% (inactive).
In assay [1], `CNC(=O)[C@@H](Cc1ccccc1)N(C)C(=O)[C@@H](Cc1ccc2ccccc2c1)N(C)C(=O)/C=C/CC(C)(C)N` [tabimorelin] (10 µM) came in with a morphology score of -0.00047. Further, the SARS-CoV-2 infection rate in assay [2] was 112% (inactive).
The like results for `CN[C@@H]1[C@H](O[C@H]2[C@H](O[C@H]3[C@H](O)[C@@H](O)[C@H](NC(=N)N)[C@@H](O)[C@@H]3NC(=N)N)O[C@@H](C)[C@]2(O)CO)O[C@@H](CO)[C@H](O)[C@H]1O` [dihydrostreptomycin] (10 µM) were, in that order, -0.0119 and 114% (inactive).
On to `CCCCC(CC)CNC(=N)NC(=N)NCCCCCCNC(=N)NC(=N)NCC(CC)CCCC` (stereo not drawn) [alexidine] (0.833333 µM), for which the morphology score in assay [1] is -0.0694. In addition, in assay [2], the SARS-CoV-2 infection rate was 104% (inactive).
The like results for `C[C@H]1[C@H](OC(=O)CCC(=O)O)O[C@@H]2O[C@@]3(C)CC[C@H]4[C@H](C)CC[C@@H]1[C@@]24OO3` [artesunate] (0.833333 µM) were, in that order, 0.157 and 97% (inactive).
The molecule `CCN(C(=O)c1c(O)c2c(Cl)cccc2n(C)c1=O)c1ccccc1` [laquinimod] (10 µM) had a morphology score in assay [1] of 0.168. The SARS-CoV-2 infection rate in assay [2] was 99% (inactive).
Consider `CN(C)CC[C@@](O)(c1ccccc1)c1ccccc1Cl` [clofedanol] (10 µM), for which the morphology score in assay [1] is -0.0705. Further, in assay [2], the SARS-CoV-2 infection rate is 110% (inactive).
For the molecule `CSCC[C@H](NC(=O)[C@H](CC(C)C)NC(=O)CNC(=O)[C@H](Cc1ccccc1)NC(=O)[C@H](Cc1ccccc1)NC(=O)[C@H](CCC(N)=O)NC(=O)[C@H](CCC(N)=O)NC(=O)[C@@H]1CCCN1C(=O)[C@H](CCCCN)NC(=O)[C@@H]1CCCN1C(=O)[C@@H](N)CCCN=C(N)N)C(N)=O` [substance-P] (10 µM), the morphology score in assay [1] is -0.0435. The SARS-CoV-2 infection rate in assay [2] was 114% (inactive).
As for `CCCCCC(=O)O[C@]1(C(C)=O)CC[C@H]2[C@@H]3CCC4=CC(=O)CC[C@]4(C)[C@H]3CC[C@@]21C` [17-hydroxyprogesterone-caproate] (10 µM), in assay [1], the morphology score worked out at 0.523. Besides, in assay [2], the SARS-CoV-2 infection rate was 85.5% (inactive).
The matching figures for `Oc1cc2c(cc1O)[C@@H]1c3ccc(O)c(O)c3OC[C@]1(O)C2` [hematoxylin] (10 µM): -0.0601 and 114% (inactive).
Turning to `O[C@H]1[C@H](O)[C@@H](O)[C@H](O)[C@@H](O)[C@H]1O` [inositol] (10 µM), the morphology score in assay [1] was -0.166. The SARS-CoV-2 infection rate in assay [2] is 95.5% (inactive).
The like results for `Oc1ccc(OC2CCCCO2)cc1` (stereo not drawn) [deoxyarbutin] (10 µM) were, in that order, 0.198 and 97% (inactive).
`Cc1cccc(-c2n[nH]cc2-c2ccc(F)c(-c3cnn(CCO)c3)c2)n1` (10 µM) had a morphology score in assay [1] of 0.148. For the same molecule, in assay [2], the SARS-CoV-2 infection rate was 104% (inactive).
For the molecule `Cc1cc(C(=O)NOCCO)c(Nc2ccc(I)cc2F)n(C)c1=O` (10 µM), the morphology score in assay [1] was -0.0952. For the same molecule, the SARS-CoV-2 infection rate in assay [2] was 107% (inactive).
`COc1ccc(-c2coc3cc(O)cc(O)c3c2=O)cc1` [4-methylgenistein] (10 µM) returned a morphology score in assay [1] of 0.139. Further, the SARS-CoV-2 infection rate in assay [2] was 103% (inactive).
Consider `COC(=O)C1=CO[C@@H](O[C@@H]2O[C@H](CO)[C@@H](O)[C@H](O)[C@H]2O)[C@@H]2C(CO)=CC[C@H]12` [geniposide] (10 µM), for which the morphology score in assay [1] is -0.322. For the same molecule, in assay [2], the SARS-CoV-2 infection rate was 116% (inactive).
The matching figures for `O=C(O)c1ccccc1Nc1cccc(OCc2ccc3ccccc3n2)c1` (10 µM): 0.0319 and 95.5% (inactive).
The molecule `O=C1NCC2(CCN(CCc3ccccc3)CC2)O1` [fenspiride] (10 µM) returned a morphology score in assay [1] of 0.208. Also, the SARS-CoV-2 infection rate in assay [2] is 101% (inactive).
The matching figures for `CCNCc1cc(C(C)(C)C)c(O)c(C(C)(C)C)c1` (10 µM): 0.195 and 99% (inactive).
The like results for `COC(=O)N[C@H](C(=O)N1CCC[C@H]1C(=O)Nc1ccc([C@@H]2CC[C@@H](c3ccc(NC(=O)[C@@H]4CCCN4C(=O)[C@@H](NC(=O)OC)C(C)C)cc3)N2c2ccc(C(C)(C)C)cc2)cc1)C(C)C` [ombitasvir] (10 µM) were, in that order, 0.125 and 113% (inactive).
Consider `Cc1ncc([N+](=O)[O-])n1CC(O)CCl` (stereo not drawn) [ornidazole] (10 µM), for which, in assay [1], the morphology score stood at 0.0809. Besides, the SARS-CoV-2 infection rate in assay [2] is 107% (inactive).
The matching figures for `CN1[C@@H]2C[C@@H](OC(=O)[C@H](CO)c3ccccc3)C[C@H]1[C@@H]1O[C@@H]12` (10 µM): 0.141 and 97.5% (inactive).
The like results for `CN(C)c1ccc(-c2nc3c(N4CCN(CC(=O)Nc5nccs5)CC4)c(Cl)cnc3[nH]2)cc1` (10 µM) were, in that order, 0.47 and 74.5% (inactive).
`O=C1NC(=O)c2cc(Nc3ccccc3)c(Nc3ccccc3)cc21` (10 µM) showed a morphology score in assay [1] of 0.39. Further, the SARS-CoV-2 infection rate in assay [2] is 72% (inactive).
